From ChEMBL document CHEMBL1961873, “Compounds: GSK PKIS; Assays: Nanosyn kinase panel” (2012)

Assays:
[1] = biological target: T1, Inhibitor of nuclear factor kappa-B kinase subunit epsilon (Homo sapiens) (UniProt Q14164); details: at 1 µM;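 also: reported values are averaged percent inhibition figures against human IKKε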
T1 sequence (whole entry): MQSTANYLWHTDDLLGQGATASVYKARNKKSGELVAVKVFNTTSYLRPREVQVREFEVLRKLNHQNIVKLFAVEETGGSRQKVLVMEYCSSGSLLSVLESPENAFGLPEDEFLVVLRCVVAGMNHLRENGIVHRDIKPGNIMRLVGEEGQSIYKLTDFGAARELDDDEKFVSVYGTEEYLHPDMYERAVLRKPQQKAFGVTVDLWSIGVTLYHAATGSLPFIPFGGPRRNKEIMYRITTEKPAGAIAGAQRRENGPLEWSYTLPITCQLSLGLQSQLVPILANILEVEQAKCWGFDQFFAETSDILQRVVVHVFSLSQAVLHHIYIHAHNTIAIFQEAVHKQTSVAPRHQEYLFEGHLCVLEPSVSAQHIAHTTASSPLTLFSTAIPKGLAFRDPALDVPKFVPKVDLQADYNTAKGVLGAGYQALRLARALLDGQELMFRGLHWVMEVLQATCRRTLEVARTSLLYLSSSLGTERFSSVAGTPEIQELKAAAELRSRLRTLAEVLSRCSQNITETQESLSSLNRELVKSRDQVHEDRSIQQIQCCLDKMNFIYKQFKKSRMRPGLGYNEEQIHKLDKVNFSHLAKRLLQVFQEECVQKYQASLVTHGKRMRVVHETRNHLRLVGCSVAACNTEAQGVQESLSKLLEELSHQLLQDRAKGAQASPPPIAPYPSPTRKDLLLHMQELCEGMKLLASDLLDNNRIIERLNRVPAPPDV

[2] = biological target: T2, Serine/threonine-protein kinase Nek1 (Homo sapiens) (UniProt Q96PY6); details: at 0.1 µM
T2 sequence (whole entry): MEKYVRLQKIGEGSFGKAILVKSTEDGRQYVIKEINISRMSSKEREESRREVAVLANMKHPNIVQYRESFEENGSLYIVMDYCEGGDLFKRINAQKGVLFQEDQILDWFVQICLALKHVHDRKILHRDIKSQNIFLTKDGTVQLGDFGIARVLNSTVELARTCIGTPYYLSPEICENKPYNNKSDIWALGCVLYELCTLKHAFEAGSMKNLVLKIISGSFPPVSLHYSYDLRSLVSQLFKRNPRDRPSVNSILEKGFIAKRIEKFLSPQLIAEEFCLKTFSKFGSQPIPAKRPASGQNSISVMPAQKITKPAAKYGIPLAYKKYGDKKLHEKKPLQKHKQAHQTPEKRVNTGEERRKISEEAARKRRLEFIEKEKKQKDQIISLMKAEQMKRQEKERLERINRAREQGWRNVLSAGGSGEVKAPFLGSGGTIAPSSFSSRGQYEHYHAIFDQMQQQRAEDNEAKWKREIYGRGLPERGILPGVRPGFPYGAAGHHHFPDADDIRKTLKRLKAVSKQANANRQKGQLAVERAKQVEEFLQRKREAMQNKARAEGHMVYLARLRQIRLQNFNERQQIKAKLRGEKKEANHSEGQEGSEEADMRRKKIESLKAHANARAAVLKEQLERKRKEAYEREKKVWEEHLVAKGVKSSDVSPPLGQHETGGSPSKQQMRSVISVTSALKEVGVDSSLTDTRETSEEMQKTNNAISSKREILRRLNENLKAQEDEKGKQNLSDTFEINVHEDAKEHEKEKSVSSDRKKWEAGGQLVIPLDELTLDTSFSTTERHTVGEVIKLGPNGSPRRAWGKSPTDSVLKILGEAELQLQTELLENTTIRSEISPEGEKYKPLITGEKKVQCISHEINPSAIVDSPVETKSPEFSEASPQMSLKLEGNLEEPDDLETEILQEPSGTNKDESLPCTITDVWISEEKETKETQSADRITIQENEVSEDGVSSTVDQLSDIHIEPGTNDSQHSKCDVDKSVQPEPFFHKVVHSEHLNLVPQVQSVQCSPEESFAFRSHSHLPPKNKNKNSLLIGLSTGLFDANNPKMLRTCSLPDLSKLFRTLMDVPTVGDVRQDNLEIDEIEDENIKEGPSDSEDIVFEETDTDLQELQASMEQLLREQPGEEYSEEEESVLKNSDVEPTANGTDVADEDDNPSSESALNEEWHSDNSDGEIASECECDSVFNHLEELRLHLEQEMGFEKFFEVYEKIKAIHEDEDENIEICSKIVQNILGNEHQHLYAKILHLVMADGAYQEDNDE

[3] = biological target: T2, Serine/threonine-protein kinase Nek1 (Homo sapiens); details: at 1 µM
[4] = biological target: T3, Serine/threonine-protein kinase Nek2 (Homo sapiens) (UniProt P51955); details: at 0.1 µM
T3 sequence (whole entry): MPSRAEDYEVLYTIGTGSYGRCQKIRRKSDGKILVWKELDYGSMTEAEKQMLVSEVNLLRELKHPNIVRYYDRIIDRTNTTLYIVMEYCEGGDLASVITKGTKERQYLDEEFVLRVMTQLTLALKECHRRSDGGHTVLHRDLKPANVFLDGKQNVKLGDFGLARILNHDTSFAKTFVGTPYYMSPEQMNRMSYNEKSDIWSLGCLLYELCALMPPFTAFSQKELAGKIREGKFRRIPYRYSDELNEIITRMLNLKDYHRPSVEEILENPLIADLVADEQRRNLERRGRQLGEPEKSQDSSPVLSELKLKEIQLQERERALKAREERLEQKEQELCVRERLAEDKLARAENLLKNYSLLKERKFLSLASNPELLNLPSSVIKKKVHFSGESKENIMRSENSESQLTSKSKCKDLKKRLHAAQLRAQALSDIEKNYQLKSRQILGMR

[5] = biological target: T3, Serine/threonine-protein kinase Nek2 (Homo sapiens); details: at 1 µM
[6] = biological target: Serine/threonine-protein kinase Nek6 (Homo sapiens) (UniProt Q9HC98); details: at 0.1 µM
[7] = biological target: Serine/threonine-protein kinase Nek6 (Homo sapiens) (UniProt Q9HC98); details: at 1 µM
[8] = biological target: Serine/threonine-protein kinase Nek7 (Homo sapiens) (UniProt Q8TDX7); details: at 0.1 µM
[9] = biological target: Serine/threonine-protein kinase Nek7 (Homo sapiens) (UniProt Q8TDX7); details: at 1 µM
[10] = biological target: T4, Serine/threonine-protein kinase Nek9 (Homo sapiens) (UniProt Q8TD19); details: at 0.1 µM
T4 sequence (whole entry): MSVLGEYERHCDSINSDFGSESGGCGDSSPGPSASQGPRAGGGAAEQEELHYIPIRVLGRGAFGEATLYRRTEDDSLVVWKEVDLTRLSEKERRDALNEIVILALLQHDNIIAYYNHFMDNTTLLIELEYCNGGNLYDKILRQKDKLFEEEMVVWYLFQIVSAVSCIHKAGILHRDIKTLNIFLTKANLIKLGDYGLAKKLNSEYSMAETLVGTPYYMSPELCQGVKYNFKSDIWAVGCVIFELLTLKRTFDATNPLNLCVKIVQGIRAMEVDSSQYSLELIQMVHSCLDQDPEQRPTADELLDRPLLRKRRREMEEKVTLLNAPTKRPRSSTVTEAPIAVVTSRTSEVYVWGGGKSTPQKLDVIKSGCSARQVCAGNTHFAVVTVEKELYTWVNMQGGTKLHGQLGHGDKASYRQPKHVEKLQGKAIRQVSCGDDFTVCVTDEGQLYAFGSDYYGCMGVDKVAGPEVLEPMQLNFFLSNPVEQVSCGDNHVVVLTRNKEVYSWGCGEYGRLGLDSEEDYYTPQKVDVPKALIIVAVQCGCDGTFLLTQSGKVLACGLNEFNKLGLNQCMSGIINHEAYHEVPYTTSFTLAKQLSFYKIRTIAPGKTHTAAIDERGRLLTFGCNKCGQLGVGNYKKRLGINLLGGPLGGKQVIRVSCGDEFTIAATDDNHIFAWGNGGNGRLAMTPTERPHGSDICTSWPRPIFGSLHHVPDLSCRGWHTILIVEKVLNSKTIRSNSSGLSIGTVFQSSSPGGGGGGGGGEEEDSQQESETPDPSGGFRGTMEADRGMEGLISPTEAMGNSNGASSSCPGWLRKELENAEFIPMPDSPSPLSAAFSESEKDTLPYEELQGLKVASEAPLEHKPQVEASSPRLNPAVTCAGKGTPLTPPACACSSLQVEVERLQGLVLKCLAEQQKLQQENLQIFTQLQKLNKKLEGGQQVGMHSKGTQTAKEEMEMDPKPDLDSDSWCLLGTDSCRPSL

[11] = biological target: T4, Serine/threonine-protein kinase Nek9 (Homo sapiens); details: at 1 µM
[12] = biological target: Serine/threonine-protein kinase PLK1 (Homo sapiens) (UniProt P53350); details: at 0.1 µM
[13] = biological target: Serine/threonine-protein kinase PLK1 (Homo sapiens) (UniProt P53350); details: at 1 µM
[14] = biological target: T5, Dual specificity protein kinase TTK (Homo sapiens) (UniProt P33981); details: at 0.1 µM
T5 sequence (whole entry): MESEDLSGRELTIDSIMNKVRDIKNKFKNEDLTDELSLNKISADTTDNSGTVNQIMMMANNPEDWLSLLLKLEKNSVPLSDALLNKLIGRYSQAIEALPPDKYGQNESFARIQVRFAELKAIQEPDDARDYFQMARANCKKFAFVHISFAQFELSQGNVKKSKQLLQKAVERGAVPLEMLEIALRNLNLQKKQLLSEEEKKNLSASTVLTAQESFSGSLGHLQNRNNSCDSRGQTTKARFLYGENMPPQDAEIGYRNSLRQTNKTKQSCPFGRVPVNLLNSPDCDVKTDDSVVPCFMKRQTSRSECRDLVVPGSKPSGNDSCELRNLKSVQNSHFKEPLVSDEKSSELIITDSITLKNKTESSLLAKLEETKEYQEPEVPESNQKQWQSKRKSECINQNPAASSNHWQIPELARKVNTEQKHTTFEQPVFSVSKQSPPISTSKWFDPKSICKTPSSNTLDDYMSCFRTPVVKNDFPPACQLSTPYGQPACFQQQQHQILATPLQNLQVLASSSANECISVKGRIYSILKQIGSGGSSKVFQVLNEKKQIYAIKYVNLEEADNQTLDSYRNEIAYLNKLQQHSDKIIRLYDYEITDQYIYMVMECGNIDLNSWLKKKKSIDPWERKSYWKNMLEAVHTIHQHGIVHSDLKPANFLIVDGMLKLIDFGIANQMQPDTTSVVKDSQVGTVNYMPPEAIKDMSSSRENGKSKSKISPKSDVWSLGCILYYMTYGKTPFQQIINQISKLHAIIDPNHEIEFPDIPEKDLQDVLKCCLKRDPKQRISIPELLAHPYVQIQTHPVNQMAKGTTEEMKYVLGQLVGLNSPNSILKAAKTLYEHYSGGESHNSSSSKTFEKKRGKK

[15] = test system: T6, Receptor-type tyrosine-protein kinase FLT3 (Homo sapiens), P36888 [D835Y]; details: at 1 µM
T6 sequence (whole entry): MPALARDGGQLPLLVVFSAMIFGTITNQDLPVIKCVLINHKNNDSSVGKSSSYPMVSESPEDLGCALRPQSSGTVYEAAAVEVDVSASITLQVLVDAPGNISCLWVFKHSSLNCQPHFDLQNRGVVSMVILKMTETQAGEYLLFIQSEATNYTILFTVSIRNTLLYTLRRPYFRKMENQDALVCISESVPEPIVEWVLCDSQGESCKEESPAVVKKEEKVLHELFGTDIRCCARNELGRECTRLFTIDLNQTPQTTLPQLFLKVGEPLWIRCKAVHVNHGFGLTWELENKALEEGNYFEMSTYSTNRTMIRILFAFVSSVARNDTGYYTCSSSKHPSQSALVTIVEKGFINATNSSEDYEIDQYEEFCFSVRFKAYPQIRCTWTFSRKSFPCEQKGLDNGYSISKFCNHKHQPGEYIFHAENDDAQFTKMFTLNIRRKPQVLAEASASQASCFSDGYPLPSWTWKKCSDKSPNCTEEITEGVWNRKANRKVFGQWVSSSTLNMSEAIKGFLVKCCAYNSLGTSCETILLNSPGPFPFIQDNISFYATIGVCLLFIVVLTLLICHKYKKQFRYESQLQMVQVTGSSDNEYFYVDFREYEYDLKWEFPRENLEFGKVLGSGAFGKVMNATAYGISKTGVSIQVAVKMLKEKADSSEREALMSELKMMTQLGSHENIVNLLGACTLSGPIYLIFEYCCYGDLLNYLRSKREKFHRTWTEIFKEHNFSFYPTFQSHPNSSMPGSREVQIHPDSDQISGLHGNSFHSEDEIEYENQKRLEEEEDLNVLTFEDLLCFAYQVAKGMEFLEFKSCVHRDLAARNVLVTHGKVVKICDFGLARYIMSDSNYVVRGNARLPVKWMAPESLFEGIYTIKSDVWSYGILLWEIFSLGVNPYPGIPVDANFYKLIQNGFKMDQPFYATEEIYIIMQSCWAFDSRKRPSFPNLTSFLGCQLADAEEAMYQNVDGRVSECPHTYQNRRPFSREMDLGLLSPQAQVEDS

[16] = biological target: Vascular endothelial growth factor receptor 3 (Homo sapiens) (UniProt P35916); details: at 0.1 µM
[17] = biological target: Vascular endothelial growth factor receptor 3 (Homo sapiens) (UniProt P35916); details: at 1 µM
[18] = biological target: Macrophage colony-stimulating factor 1 receptor (Homo sapiens) (UniProt P07333); details: at 0.1 µM
[19] = biological target: Macrophage colony-stimulating factor 1 receptor (Homo sapiens) (UniProt P07333); details: at 1 µM
[20] = biological target: Tyrosine-protein kinase Fyn (Homo sapiens) (UniProt P06241); details: at 0.1 µM
Tyrosine-protein kinase Fyn (Homo sapiens), sequence (P06241 2-537 limits assumed): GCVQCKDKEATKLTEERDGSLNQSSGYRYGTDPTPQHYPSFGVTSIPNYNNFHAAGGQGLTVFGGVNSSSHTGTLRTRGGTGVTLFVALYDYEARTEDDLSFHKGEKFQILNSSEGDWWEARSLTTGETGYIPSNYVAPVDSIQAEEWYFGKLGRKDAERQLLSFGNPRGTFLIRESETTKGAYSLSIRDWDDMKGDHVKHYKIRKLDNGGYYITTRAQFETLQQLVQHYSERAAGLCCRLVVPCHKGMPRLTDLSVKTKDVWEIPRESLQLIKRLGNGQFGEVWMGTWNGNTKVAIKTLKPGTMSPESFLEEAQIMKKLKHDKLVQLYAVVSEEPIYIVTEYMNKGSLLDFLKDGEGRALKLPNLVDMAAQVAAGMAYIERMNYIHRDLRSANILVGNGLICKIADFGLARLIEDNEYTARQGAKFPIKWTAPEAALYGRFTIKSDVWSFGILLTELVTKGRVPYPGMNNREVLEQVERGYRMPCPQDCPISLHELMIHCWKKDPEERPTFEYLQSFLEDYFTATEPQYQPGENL

Macrophage colony-stimulating factor 1 receptor (Homo sapiens), sequence (P07333 whole entry): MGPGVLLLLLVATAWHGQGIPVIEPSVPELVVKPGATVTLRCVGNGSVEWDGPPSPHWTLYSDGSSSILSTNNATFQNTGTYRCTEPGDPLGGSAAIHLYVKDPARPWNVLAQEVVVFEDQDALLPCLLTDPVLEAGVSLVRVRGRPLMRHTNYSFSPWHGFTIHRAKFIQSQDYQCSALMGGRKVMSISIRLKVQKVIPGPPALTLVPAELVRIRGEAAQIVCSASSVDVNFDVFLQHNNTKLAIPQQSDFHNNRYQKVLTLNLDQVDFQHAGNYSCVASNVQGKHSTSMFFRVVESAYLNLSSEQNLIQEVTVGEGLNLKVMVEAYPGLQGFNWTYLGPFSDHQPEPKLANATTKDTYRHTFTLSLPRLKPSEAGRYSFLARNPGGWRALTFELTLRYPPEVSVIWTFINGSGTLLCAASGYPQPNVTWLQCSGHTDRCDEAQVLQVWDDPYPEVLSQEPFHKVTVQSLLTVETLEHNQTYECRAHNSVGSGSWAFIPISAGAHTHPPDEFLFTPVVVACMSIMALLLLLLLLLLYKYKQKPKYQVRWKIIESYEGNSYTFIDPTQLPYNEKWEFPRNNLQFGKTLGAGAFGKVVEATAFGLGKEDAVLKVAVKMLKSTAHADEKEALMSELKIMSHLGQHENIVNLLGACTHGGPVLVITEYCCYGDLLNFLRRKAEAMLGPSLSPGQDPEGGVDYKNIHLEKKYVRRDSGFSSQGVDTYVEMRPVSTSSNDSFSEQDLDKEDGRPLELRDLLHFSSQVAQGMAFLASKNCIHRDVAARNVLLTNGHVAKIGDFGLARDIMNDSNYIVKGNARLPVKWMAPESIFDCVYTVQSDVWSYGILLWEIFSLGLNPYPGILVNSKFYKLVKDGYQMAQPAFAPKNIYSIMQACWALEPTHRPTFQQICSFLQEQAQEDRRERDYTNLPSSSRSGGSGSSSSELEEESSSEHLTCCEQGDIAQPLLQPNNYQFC
Serine/threonine-protein kinase PLK1 (Homo sapiens), sequence (P53350 whole entry): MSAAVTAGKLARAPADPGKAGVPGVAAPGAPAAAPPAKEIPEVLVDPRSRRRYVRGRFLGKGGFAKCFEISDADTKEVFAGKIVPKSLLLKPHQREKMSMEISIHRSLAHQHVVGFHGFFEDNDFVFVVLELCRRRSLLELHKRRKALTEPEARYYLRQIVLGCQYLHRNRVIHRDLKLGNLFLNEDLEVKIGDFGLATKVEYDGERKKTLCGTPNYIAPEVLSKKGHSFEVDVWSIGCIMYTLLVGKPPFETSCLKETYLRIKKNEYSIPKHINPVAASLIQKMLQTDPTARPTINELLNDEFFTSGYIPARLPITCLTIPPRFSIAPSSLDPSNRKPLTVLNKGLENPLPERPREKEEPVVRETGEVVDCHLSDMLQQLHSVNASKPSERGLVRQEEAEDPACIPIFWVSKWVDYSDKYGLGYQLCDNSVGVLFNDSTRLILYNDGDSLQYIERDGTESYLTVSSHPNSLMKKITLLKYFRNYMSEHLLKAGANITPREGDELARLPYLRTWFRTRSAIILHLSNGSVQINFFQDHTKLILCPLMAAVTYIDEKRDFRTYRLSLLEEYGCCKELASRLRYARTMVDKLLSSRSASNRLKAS
Serine/threonine-protein kinase Nek6 (Homo sapiens), sequence (Q9HC98 whole entry): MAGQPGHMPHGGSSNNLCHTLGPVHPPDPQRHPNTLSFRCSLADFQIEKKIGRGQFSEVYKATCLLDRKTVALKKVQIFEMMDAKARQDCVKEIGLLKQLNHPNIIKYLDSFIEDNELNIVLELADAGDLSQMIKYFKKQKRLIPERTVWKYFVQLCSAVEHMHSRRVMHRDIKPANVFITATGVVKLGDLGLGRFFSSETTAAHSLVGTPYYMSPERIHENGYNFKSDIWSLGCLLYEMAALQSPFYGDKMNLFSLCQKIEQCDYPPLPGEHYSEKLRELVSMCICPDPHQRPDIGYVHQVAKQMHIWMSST
Vascular endothelial growth factor receptor 3 (Homo sapiens), sequence (P35916 whole entry): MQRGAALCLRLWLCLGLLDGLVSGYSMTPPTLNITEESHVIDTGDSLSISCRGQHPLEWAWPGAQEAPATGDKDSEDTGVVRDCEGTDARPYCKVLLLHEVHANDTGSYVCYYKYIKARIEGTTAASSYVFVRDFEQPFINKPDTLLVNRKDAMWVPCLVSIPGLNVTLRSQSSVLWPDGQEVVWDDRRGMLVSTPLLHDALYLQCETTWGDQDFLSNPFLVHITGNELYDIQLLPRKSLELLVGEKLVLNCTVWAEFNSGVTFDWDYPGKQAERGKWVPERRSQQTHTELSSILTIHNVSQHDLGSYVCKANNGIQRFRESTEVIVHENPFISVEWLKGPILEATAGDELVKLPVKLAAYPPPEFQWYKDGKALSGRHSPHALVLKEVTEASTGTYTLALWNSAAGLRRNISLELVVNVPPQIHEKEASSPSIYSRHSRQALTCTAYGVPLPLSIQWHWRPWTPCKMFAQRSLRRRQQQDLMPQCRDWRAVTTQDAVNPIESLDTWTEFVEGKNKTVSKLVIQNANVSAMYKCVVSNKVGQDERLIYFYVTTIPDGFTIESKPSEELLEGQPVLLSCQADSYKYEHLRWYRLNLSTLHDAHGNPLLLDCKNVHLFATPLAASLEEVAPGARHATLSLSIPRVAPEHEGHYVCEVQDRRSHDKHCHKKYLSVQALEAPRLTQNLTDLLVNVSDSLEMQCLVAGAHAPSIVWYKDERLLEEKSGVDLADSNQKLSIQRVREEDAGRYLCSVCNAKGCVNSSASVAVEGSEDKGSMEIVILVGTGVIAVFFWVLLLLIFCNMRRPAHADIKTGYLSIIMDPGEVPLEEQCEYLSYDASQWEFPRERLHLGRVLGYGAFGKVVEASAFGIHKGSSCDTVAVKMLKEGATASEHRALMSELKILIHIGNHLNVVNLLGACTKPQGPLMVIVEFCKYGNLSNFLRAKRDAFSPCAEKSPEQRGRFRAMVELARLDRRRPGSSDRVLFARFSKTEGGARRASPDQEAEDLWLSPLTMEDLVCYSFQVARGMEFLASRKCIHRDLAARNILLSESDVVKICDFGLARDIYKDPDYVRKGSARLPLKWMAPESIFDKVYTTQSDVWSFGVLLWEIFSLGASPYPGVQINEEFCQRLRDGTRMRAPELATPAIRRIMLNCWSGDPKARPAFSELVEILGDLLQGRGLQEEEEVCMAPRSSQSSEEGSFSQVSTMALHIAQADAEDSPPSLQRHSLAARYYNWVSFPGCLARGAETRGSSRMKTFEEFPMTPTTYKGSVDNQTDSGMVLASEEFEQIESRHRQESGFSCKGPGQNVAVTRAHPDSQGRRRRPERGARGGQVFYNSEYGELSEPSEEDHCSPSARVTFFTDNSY
Serine/threonine-protein kinase Nek7 (Homo sapiens), sequence (Q8TDX7 whole entry, looked up): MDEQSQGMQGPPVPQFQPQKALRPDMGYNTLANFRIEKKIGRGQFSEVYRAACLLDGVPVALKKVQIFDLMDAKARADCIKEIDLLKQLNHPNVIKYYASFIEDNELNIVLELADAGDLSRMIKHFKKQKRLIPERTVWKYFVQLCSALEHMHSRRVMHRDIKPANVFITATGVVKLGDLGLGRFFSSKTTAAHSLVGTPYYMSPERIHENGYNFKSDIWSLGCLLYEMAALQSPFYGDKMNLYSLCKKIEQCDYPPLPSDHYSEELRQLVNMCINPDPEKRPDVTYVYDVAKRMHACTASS

SMILES	inhibition [1] [%]	inhibition [2] [%]	inhibition [3] [%]	inhibition [4] [%]	inhibition [5] [%]	inhibition [6] [%]	inhibition [7] [%]	inhibition [8] [%]	inhibition [9] [%]	inhibition [10] [%]	inhibition [11] [%]	inhibition [12] [%]	inhibition [13] [%]	inhibition [14] [%]	inhibition [15] [%]	inhibition [16] [%]	inhibition [17] [%]	inhibition [18] [%]	inhibition [19] [%]	inhibition [20] [%]
CCn1c(-c2nonc2N)nc2c(C#CC(C)(C)O)ncc(OCC3CCNCC3)c21	99.1	2.19	3.24	3.86	3.71	3.46	4.94	3.99	3.34	5.3	8.54	4.55	3.24	9.22	0.35	-2.47	34.8	1.63	1.19	-4.47
CCn1c(-c2nonc2N)nc2c(C#CC(C)(C)O)ncc(OC[C@@H]3CCCN3)c21	98.7	0.01	0.55	0.12	0.91	1.04	0.79	-0.99	-0.58	-1.1	0.02	-0.2	-3.86	4.43	-3.96	4.88	33.9	-2.54	1.4	0.24
NC(=O)c1sc(-n2cnc3cc(C(F)(F)F)ccc32)cc1OCc1ccccc1Br	3.62	1.03	1.9	2.62	3.63	-1.58	-0.03	-3.9	3.69	8.36	10.3	21	69.5	2.94	4.97	2.24	4.4	-0.7	3.85	2.13
NS(=O)(=O)c1ccc(-c2ccc3c(NC(=O)C4CC4)n[nH]c3c2)cc1	3.02	1.11	1.6	3.54	2.84	1.03	0.35	2.6	1.74	5.05	3.68	2.16	2.23	2.82	8.24	0.96	1.51	0.18	1.78	1.45
